# Results reported in PubChem BioAssay AID463173 (ICCB-Longwood Screening Facility, Harvard Medical School, 2010).
# The campaign covered roughly 52,000 compounds. About 4,300 (8.3%) were called active. Cut-off read from the data, not from the text of the source: active = survival mostly below about 52% (no sharp cut-off); inactive = mostly above about 56%. This excerpt belongs to a sample that is enriched for actives.
# System: DeltatarO mutant
# Experiment: growth inhibition of S. aureus wild type versus tarO mutant, primary screen, teichoic acid synthesis inhibitors, RN4220, OD600 (AID 463173)
# Conditions: OD600, 18 h, active compounds read low, screened at 18.75 µg/mL (by protocol)
row,Structure (SMILES),survival
1,CC(C)(C)C1CCc2c(sc3nc(-c4cc5cc(Cl)ccc5oc4=O)[nH]c(=O)c23)C1 (stereo unspecified),83% (inactive)
2,Cc1nn(C(C)C(=O)Nc2cccc(F)c2)c(=O)c2c1sc1ccccc12 (stereo unspecified),108% (inactive)
3,COc1ccc(S(=O)(=O)c2cc3cc(OC)ccc3oc2=O)cc1,99% (inactive)
4,CCOc1ccc(N2CC(c3nc4ccccc4n3CCCOc3ccc(OC)cc3)CC2=O)cc1 (stereo unspecified),44% (active)
5,Cc1ccc(C(=O)c2sc(Nc3ccccc3F)c(S(=O)(=O)c3ccccc3)c2N)c(C)c1,74% (inactive)
6,COc1cc(-c2nc(Cn3nnc(C(=O)Nc4ccccc4C)c3C)c(C)o2)cc(OC)c1OC,58% (inactive)
7,CS(=O)(=O)N(CC(=O)NCc1ccncc1)c1ccccc1,85% (inactive)
8,Cc1nc(SCC(=O)OC(C)(C)C)c2c3c(sc2n1)CCCC3,7% (active)
9,CCn1ccc2cc(S(=O)(=O)N3CCCN(C(=O)Nc4cccc(Cl)c4)CC3)ccc21,83% (inactive)
10,Cc1ccc(-n2ncc(C(=O)NCc3ccco3)c2C2CCN(C(=O)OC(C)(C)C)CC2)cc1,94% (inactive)
11,CCC(CC)C(=O)N1CCc2cc(OC)c(OC)cc2C1COc1ccc2c(C)cc(=O)oc2c1 (stereo unspecified),83% (inactive)
12,O=C(Nc1ccc(F)cc1F)c1cc(S(=O)(=O)N2CCCCC2)c[nH]1,83% (inactive)
13,CCN(CC)CCn1c(=N)n(CC(O)COc2ccccc2C)c2ccccc21 (stereo unspecified),80% (inactive)
14,Cc1ccc(C)c(CN2C(=O)CSc3ccc(C(=O)NCc4ccc(F)cc4)cc32)c1,46% (active)
15,COc1cccc(Cn2c(=O)n(CCc3ccccc3)c(=O)c3c2c2cc(OC)ccc2n3C)c1,81% (inactive)
16,Cc1ccc2c(=O)cc(C(=O)Nc3ccc(S(=O)(=O)Nc4nc(C)cc(C)n4)cc3)oc2c1,78% (inactive)
17,CCCC(=O)N1CCCC(c2nc3c(nnn3Cc3ccccc3)c(=O)[nH]2)C1 (stereo unspecified),102% (inactive)
18,O=C(NC1CCCCC1)c1ccc2c(c1)sc1nc(-c3ccccc3)cn12,69% (inactive)
19,COc1cccc(CNC(=O)c2oc3c(c2C)-c2nn(Cc4cccc(Cl)c4)cc2CC3)c1,76% (inactive)

row,Structure (SMILES),survival
1,O=C(NC1CCCC1)c1ccc(CSc2nc3cccnc3n2Cc2ccc(F)cc2)cc1,63% (inactive)
2,CCOc1ccc(NC(=O)c2ccc3[nH]c(C)cc(=O)c3c2)cc1,79% (inactive)
3,O=c1c2oc3ccccc3c2n(Cc2ccccc2F)c(=O)n1Cc1ccccc1,46% (active)
4,Cc1oc2ccc(NS(=O)(=O)c3ccc(F)cc3)cc2c1C(=O)O,193% (inactive)
5,Cc1cccc(NC(=O)CN2C(=O)C(c3ccc(F)cc3)=NC23CCCCCC3)c1,87% (inactive)
6,COc1ccc(C2=C(N3CCN(c4cc(Cl)ccc4C)CC3)c3ccccc3C2=O)cc1,95% (inactive)
7,COc1ccc(OC)c(NC(=O)Cc2c(C(=O)O)[nH]c3ccc(Cl)cc23)c1,54% (inactive)
8,COc1ccc(Br)cc1CNC(=O)CCSCc1ccc(C)cc1,81% (inactive)
9,Cc1cccc(C)c1Nc1c(-c2ccsc2)nc2ccccn12,43% (inactive)
10,CCOC(=O)CC(NC(=O)CCc1c(C)nc2cc(-c3ccccc3)nn2c1C)c1ccc(C)cc1 (stereo unspecified),109% (inactive)
11,O=C(c1cccn1-c1nnc(N2CCCCC2)s1)N1CCN(c2ccc(Cl)cc2)CC1,69% (inactive)
12,CCC(=O)N1CCc2cc(Br)cc(S(=O)(=O)NCCc3ccc(C)cc3)c21,85% (inactive)
13,CC(=O)c1ccc(N2CCN(c3ncnc4onc(C)c34)CC2)cc1,55% (inactive)
14,O=C(Cn1cnc2c(nc3n2CCCCC3)c1=O)Nc1cccc(C(F)(F)F)c1,83% (inactive)
15,Cc1ccc(NC(=O)CSc2nnc3scc(-c4ccc(Cl)cc4)n23)cc1,49% (inactive)
16,CCC1(CC)Cc2ccccc2-c2nc(NN)n(Cc3ccccc3)c(=O)c21,48% (active)
17,CCOC(=O)c1cc2c(=O)n3ccccc3nc2n(CC2CCCO2)c1=NC(=O)c1cccc(C)c1 (stereo unspecified),29% (active)
18,COc1ccccc1-c1nc2c(c(SCC(=O)Nc3ccccc3F)n1)Cc1c(CO)cnc(C)c1O2,88% (inactive)
19,COc1ccccc1-c1nnc(SCC(=O)c2ccc(Cl)cc2)n1-c1ccccc1,1% (active)

row,Structure (SMILES),survival
1,O=C(NCc1cccs1)c1ccc2c(c1)sc1nc(-c3ccccc3)cn12,82% (inactive)
2,CCc1nn(C(C)C(=O)N2CCN(c3cccc(C(F)(F)F)c3)CC2)c(=O)c2cc3occc3n12 (stereo unspecified),73% (inactive)
3,Cc1ccc(Cc2nc3ccccc3nc2SCC(=O)NCc2ccccc2Cl)cc1,120% (inactive)
4,COc1ccc(CNC(=O)C2CCCCN2S(=O)(=O)c2ccc(F)cc2)cc1 (stereo unspecified),95% (inactive)
5,N#CC1=C(N)Oc2c(c(=O)oc3ccccc23)C12C(=O)Nc1ccccc12 (stereo unspecified),102% (inactive)
6,O=C1CCSc2ccc(S(=O)(=O)Nc3ccc(Cl)c(C(F)(F)F)c3)cc2N1,72% (inactive)
7,Cc1ccc(-c2cc(C(=O)NCc3cnn(C)c3C)c3cc(Br)ccc3n2)cc1,36% (active)
8,COc1ccc(NC(=O)c2ccco2)cc1NC(=O)COc1ccc(Cl)cc1C,57% (inactive)
9,CC(=O)Nc1sc2c(c1C(N)=O)CCCC2,80% (inactive)
10,CCCN(CCC)C(=O)Cn1c(=O)n(-c2ccc(CC)cc2)c(=O)c2c3c(sc21)CCC3,110% (inactive)
11,CCS(=O)(=O)N1CCCc2cc(C(=O)Nc3cc([N+](=O)[O-])ccc3C)ccc21,42% (active)
12,Cc1ccc(CN(Cc2ccco2)c2cnc(S(C)(=O)=O)nc2C(=O)Nc2ccc(Br)cc2)o1,105% (inactive)
13,Cc1ccc(-c2nc(C(=O)NCc3ccc(Cl)cc3)c3n2CCCCC3)cc1,56% (inactive)
14,CCOc1ccc(CCNC(=O)CCn2c(=O)c3cccn3c3ccc(F)cc32)cc1OCC,42% (active)
15,COc1cccc(N2CCN(c3ncnc4c3nc3n4CCCCC3)CC2)c1,20% (active)
16,O=C(Nc1ccc(-c2nc3cc(NC(=O)c4ccc(Cl)cc4)ccc3o2)cc1)c1ccc(Cl)cc1,88% (inactive)
17,COc1ccc(CNC(=O)CCS(=O)(=O)c2ccc3c(c2)CC(C)N3C(=O)C2CC2)cc1 (stereo unspecified),95% (inactive)
18,COC(=O)C1=C(N)OC2=C(C(=O)CCC2)C1c1ccc(OC)cc1 (stereo unspecified),102% (inactive)
